Bioassay records (PubChem)
AMA1 RON2 block: disrupts binding of P. falciparum AMA1 to RON2; AID 720542; Potency, µM (highest dose often 58.2 µM), actives largely listed as inhibitors; AlphaScreen AMA1-biotinylated RON2 peptide binding; 360,000 compounds, 0.2% hits; note: nearly all actives have a fitted effect of over 45% in size
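AMA1 (3D7) with his tag at 25 nM final met compounds first, then biotinylated RON2 peptide at 25 nM; detection used donor plus acceptor beads, 10 µg/mL apiece, read by AlphaScreen after 30 min at room temperature.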
NS1 function inh: influenza NS1 inhibition; AID 2326; Potency, µM (top dose mostly 46.1 µM); 270,000 compounds, 0.4% hits; calls by dose curve; note: actives are rising curves; nearly all actives have a fitted effect of over 50% in size
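Read-out: OD600 growth recovery of NS1-expressing budding yeast. Cells grown overnight at 30C in -URA glucose medium, washed, resuspended and diluted 1:100 in 2% galactose assay medium, pH 6.0. Same strain lacking NS1 served as positive control.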
Pf growth 96h: P. falciparum growth inhibition at 96 hour, primary screen for plastid delayed-death inhibitors. P. falciparum luciferase reporter growth, 96 h. Potency, µM (doses to about 28.7 µM), usual class: inhibitors. 320,000 compounds, 6.9% hits. AID 504834
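Infected RBCs, 2% Hct / 0.05% parasitemia final; luciferase-reporter P. falciparum; cpd 96 h, 37 C, 5% CO2; luciferase detection reagent; luminescence.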
Sm TGR inh: blocks Schistosoma mansoni thioredoxin glutathione reductase. purified TGR, DTNB reduction, TNB absorbance 405 nm. Potency, µM (doses to about 114 µM), actives largely listed as inhibitors. 360,000 compounds, 3% hits; note: nearly all actives have a fitted effect of over 60% in size
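TGR 20 nM + NADPH 100 uM (dispensed conc.), cpd preinc 15 min RT; start with NADPH (500 uM addition) then DTNB (15 mM addition). Kinetic TNB absorbance, 405 nm filter. Four-parameter Hill fit across titration.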
Pf growth 48h: inhibits P. falciparum growth in the first generation, 48 h. P. falciparum luciferase growth in erythrocytes, 48 h. Potency, µM (titrated, usually from 28.7 µM), usual class: inhibitors. 310,000 compounds, 5.9% hits
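Cell-based growth assay: transgenic P. falciparum expressing firefly luciferase, cultured in red cells within RPMI 1640 containing 0.5% w/v Albumax, 24 mM bicarbonate and gentamycin. A drop in luciferase activity indicates inhibition.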
Flu NS1 inh: influenza NS1 function inhibition validation. activity change, negative = inhibition, % at 32.9 µM. shares compounds with NS1 function inh. influenza NS1 function cell assay, 15-point titration. 1,400 tested, under 10 active; calls by dose curve
PR8 titer: influenza NS1 inhibitors: inhibition of influenza A/PR/8/34 replication | shares compounds with NS1 function inh | MDCK infected influenza A/PR/8/34, virus titer TCID50; active compounds read low | virus titer (log TCID50), log10 TCID50 at 5 µM | 95 compounds, 30% hits; call rule not given here
Numbers stand for hits; - = inactive; ? = inconclusive; . = not tested or not shown; ! = not confirmed by another sample; [ ] = remark or other dose. Hits are enriched below; roughly 11% of the tested compounds scored in any of these assays. Unless noted, calls come from the whole dose curve; as a rule, active = well fitted curve in the direction sought with a large enough effect; inconclusive = small, poorly fitted or top-dose-only effect, or another doubt; inactive = no such curve, though single readings can be large; an effect the other way counts as inactive or inconclusive.

SMILES | AMA1 RON2 block | NS1 function inh | Pf growth 96h | Sm TGR inh | Pf growth 48h | Flu NS1 inh | others
COc1cccc(NC(=S)N(CCc2c(C)[nH]c3ccc(C)cc23)Cc2cccs2)c1 | - | ? | ? | - | ? | .
O=C1C2CCCN2C(c2ccc(F)cc2)N1c1ccc(Cl)cc1 (stereo not given) | - | 3.98µM | - | - | . | -
CCOc1cc(-c2c(C#N)c(=O)[nH]c3c2c(C)nn3-c2ccc(F)cc2)ccc1O | - | 7.9µM | -[5.75 µM] | - | - | - | PR8 titer=4
COc1ccc(-c2cc(C(=O)Nc3nc4ccccc4s3)c3ccccc3n2)cc1OC | - | 22µM | - | - | - | -
COc1ccc(NC(=O)CCCCn2c(=O)[nH]c3ccccc3c2=O)cc1 | - | - | - | - | ? | .
CCOc1ccc2c(c1)C(c1ccccc1)=NNC(c1ccccc1)=N2 | - | 11µM | - | - | ? | -
COc1ccc(OC)c(NC(=O)COc2ccc(S(=O)(=O)N3CCCC3)cc2)c1 | - | ? | ? | - | ? | -
Nc1nonc1-n1nnc(C(=O)N/N=C/c2ccccc2Cl)c1CN1CCOCC1 | - | - | - | - | - | .
Cc1cccc(C(=O)NCc2nnc(SCC(=O)NC3CCCC3)n2C)c1 | - | - | - | - | - | .
COc1ccc(C)cc1S(=O)(=O)N(C)CC(=O)NC1CCCCC1 | - | - | . | - | - | .
COc1cccc(N(CC(=O)Nc2ccccc2C(=O)N2CCCC2)S(C)(=O)=O)c1 | - | - | ? | - | - | .
CC(=O)c1ccc(NC(=O)COC(=O)c2c3c(nc4ccccc24)/C(=C\c2cccs2)CCC3)cc1 | - | ? | ? | - | ? | -
O=C(NCCCn1ccnc1)c1ccc(NS(=O)(=O)c2cccc([N+](=O)[O-])c2)cc1 | - | . | - | - | - | .
COc1nc(NC(=O)c2ccc(F)cc2)nc(OC)c1-c1ccccc1 | - | - | ? | - | - | .
Cc1ccccc1-c1nc(CS(=O)CC(=O)N2CCC3(CC2)OCCO3)c(C)o1 (stereo not given) | - | 1.12µM | - | 8.91µM | ? | - | PR8 titer=-
COc1ccc(/C=C\C(=O)NCc2ccc3c(c2)cc(C)n3C)cc1OC | ? | 11µM | ? | - | ? | - | PR8 titer=-
COC(=O)c1c(C)oc2ccc(N(C(=O)c3ccncc3)S(=O)(=O)c3ccc4ccccc4c3)cc12 | - | 11.2µM | - | - | - | -
COC(=O)CN1C(=S)N(Cc2ccccc2)C(=O)C1CC(=O)Nc1ccc(Br)cc1 (stereo not given) | - | 11.2µM | ? | - | 14.7µM | -
CCOc1cc(/C=N/Nc2nc(-c3cccc(S(=O)(=O)N4CCCC4)c3)cs2)ccc1O | - | 10µM | 10.4µM | - | 9.28µM | -
Cc1ccccc1S(=O)(=O)Nc1nc2ccccc2nc1N1CCc2ccccc2C1 | - | 18µM | - | - | - | -
Cc1cc2cc(CNC(=O)c3cccs3)ccc2n1C | - | ? | . | - | ? | -
Cc1ccc(Cl)cc1N1CCN(CC(O)COCc2ccco2)CC1 (stereo not given) | ? | - | - | - | - | .
COc1ccc(C)cc1S(=O)(=O)N1CCN(C(=O)c2ncoc2-c2ccccc2C)CC1 | - | ? | - | - | - | -
Cc1cccc(OCC(=O)NCCN2CCOCC2)c1 | - | 1.78µM | - | - | ? | -
COc1cc(C(C(=O)NC2CCCCC2)N(C(=O)c2snc(C(N)=O)c2N)c2ccc(C)cc2)ccc1O (stereo not given) | - | ? | - | - | 7.38µM | -
SMILES | AMA1 RON2 block | NS1 function inh | Pf growth 96h | Sm TGR inh | Pf growth 48h | Flu NS1 inh | others
O=c1onc(-c2ccccc2Cl)n1-c1ccccc1Cl | - | . | . | . | . | .
COc1ccccc1-n1c(SCC(=O)N2CCOCC2)nc(O)c(Cc2ccccc2)c1=O | - | ? | . | - | - | -
C[C@@H]1CN([C@@H](C)CO)C(=O)c2cc(NC(=O)C3CCCCC3)ccc2O[C@@H](C)CCCCO[C@@H]1CN(C)Cc1ccncc1 | - | . | . | . | . | .
COc1ccccc1/C=N/NC(=O)c1ccc2c(c1)OCO2 | - | - | ? | - | ? | .
Cc1ccc(/C=C/C(=O)Oc2ccc(C#N)cc2)o1 | . | ? | - | 50µM | - | - | PR8 titer=7.5
Cc1ccccc1-c1nc(CS(=O)CC(=O)N2CCN(c3cc(Cl)ccc3C)CC2)c(C)o1 (stereo not given) | . | . | . | - | . | .
COCCn1nnnc1C(c1cc2ccc(OC)cc2[nH]c1=O)N1CCN(C2CCCCC2)CC1 (stereo not given) | - | 4.5µM | ? | - | ? | - | PR8 titer=7.5
COc1ccc2ccccc2c1/C=N/NC(=O)c1cccc(C)c1 | - | . | . | . | . | .
COc1ccc(-n2c(SCC(=O)N3CCc4ccccc43)nnc2-c2c[nH]c3ccccc23)cc1 | - | - | - | - | - | .
CCc1cccc(C)c1NC(=S)NCc1ccc2c(c1)cc(C)n2C | - | 14µM | 6.6µM | - | ? | -
O=C(O)CC1(CC(=O)NCc2ccccn2)CCCCC1 | - | - | - | - | - | .
CCOc1ccc(C2c3c(oc4cc(C)c(C)cc4c3=O)C(=O)N2CCCN2CCOCC2)cc1 (stereo not given) | - | - | - | - | . | .
Cc1ccccc1S(=O)(=O)Nc1ncnc2ccccc12 | - | - | - | - | - | .
N#Cc1nc(-c2ccco2)oc1NCCCN1CCOCC1 | - | 2.51µM | - | - | . | -
CCCNC(=O)C1(C)CCCN(Cc2c(F)cccc2F)C1 (stereo not given) | - | . | . | . | . | .
Cc1ccccc1C(=O)OCCCN=C1NS(=O)(=O)c2ccccc21 | - | - | - | - | - | .
CC(C)c1nnc(NC(=O)C2CCCN2C(=O)Nc2ccc(F)cc2)s1 (stereo not given) | - | - | ? | - | - | .
O=C(COc1ccc(S(=O)(=O)N2CCCC2)cc1)NCc1cccnc1 | - | ? | - | - | - | -
O=C(CSc1ncccn1)NC1CCCc2ccccc21 (stereo not given) | - | . | - | - | - | .
CCOc1cccc2sc(N(CCN(CC)CC)C(=O)c3ccco3)nc12 | . | . | . | - | . | .
O=C(O)c1cc(-c2ccco2)nc2ccc(Br)cc12 | ? | 20µM! | ? | 0.71µM | - | -
COc1ccc(N=C2S/C(=C\c3cc(C)n(C)c3C)C(=O)N2CC(C)C)cc1 | - | 7.1µM | ? | - | ? | -
O=C(O)CSc1c(Cl)c(=O)oc2ccc(Cl)cc12 | - | . | . | . | . | .
COCCn1c(=NC(=O)c2cc(-c3cccs3)nc3ccccc23)sc2cc(S(N)(=O)=O)ccc21 | - | 11.2µM | - | - | - | -
